Source: PubChem
The list is not random: actives were taken first. Their share in the collection is about 1.5%.
E-sel TNF inh = TNF alpha driven E-selectin expression inhibition. hit rate 0.71% among 120,000. AID 1246. HUVEC TNFa-induced E-selectin immunofluorescence, high content. inhibition, % at 2 µM;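 active means inhibition above the batch mean plus 3 SD, and confirmed as a hit on visual image review, cut at about 43% in these data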;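 further: 0% = TNF-stimulated DMSO wells and 100% = unstimulated control wells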
MRP resist rev = reverses drug resistance mediated by MRP; differential viability (reversal), % at 10 µM; H69AR cells + 2 uM doxorubicin, CellTiter-Glo, 72 h; hit rate 0.04% among 85,000;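 active means viability drop by adding the cancer drug above about 55%, with treated viability meeting a 40% cutoff, limit read from the data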;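 further: viability without doxorubicin minus viability with 2 µM doxorubicin for each compound; larger differential means the compound sensitizes cells more to doxorubicin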
cytoskel mod = alters cytoskeleton assembly in HUVEC cells. HUVEC TNFa F-actin phalloidin imaging, high content. hit rate 0.18% among 91,000. inhibition, % at 2 µM. AID 836;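 active means inhibition above the batch mean plus 3 SD and confirmed as a hit by visual image inspection, cut at about 30% in these data, passing the limit was not always enough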
VCAM1 TNFa inh = reduces TNF alpha induced VCAM1 expression in HUVEC; HUVEC TNFa-induced VCAM-1 immunofluorescence, high-content imaging; inhibition, % at 2 µM; hit rate 0.48% among 95,000; AID 802;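 active means inhibition above the batch mean plus 3 SD, with images confirmed as a hit by eye, cut at about 37% in these data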;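 further: 0% = TNF-stimulated DMSO wells and 100% = unstimulated control wells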
MRP-1 activ = MRP-1 activation; hit rate 0.61% among 140,000; AID 799; H69AR cells + doxorubicin, viability rescue, CellTiter-Glo; viability increase, % at 10 µM;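 active means viability gain under doxorubicin at or above a set limit, the compound median plus 3 SD, cut at about 4.7% in these data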;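 further: MRP-1 overexpressing cells given doxorubicin 25 µM after compound pretreatment; 18-22 h compound pretreatment then 72 h with doxorubicin before readout; 0% = doxorubicin-only wells and 100% = vehicle-treated cells without doxorubicin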
Active calls of the source: *.

`COc1ccc(-c2cc3nc(-c4ccccc4)cc(N4CCC5(CC4)OCCO5)n3n2)cc1` gave E-sel TNF inh 0, MRP resist rev 2, cytoskel mod -22, VCAM1 TNFa inh 10 and MRP-1 activ 9.0*.
`COc1ccc(CCNC(=O)C(=O)NCc2ccc(Cl)cc2)cc1OC` gave E-sel TNF inh -27.
For C/C(=N\NC(=O)CN(c1ccccc1Br)S(C)(=O)=O)c1ccc2c(c1)OCCO2 the results were E-sel TNF inh 66* and MRP-1 activ -1.
For Nc1cc(=O)[nH]c(=S)n1-c1cccc(C(F)(F)F)c1 the results were E-sel TNF inh -2, MRP resist rev -2, VCAM1 TNFa inh 32 and MRP-1 activ 0.
`COc1ccccc1NC(=O)CSC(N)=O` gave E-sel TNF inh 4, MRP resist rev -27, cytoskel mod 2, VCAM1 TNFa inh 22 and MRP-1 activ 5.6*.
O=C(CCN1C(=O)/C(=C\c2ccccc2Cl)SC1=S)N1CCN(c2ccccc2)CC1 was read as E-sel TNF inh 58*, cytoskel mod 8, VCAM1 TNFa inh 5 and MRP-1 activ -5.
For Fc1ccc(-n2nnnc2-c2cnc(-c3cccs3)nc2C(F)(F)F)cc1 the results were E-sel TNF inh -16, cytoskel mod 2, VCAM1 TNFa inh 18 and MRP-1 activ 5.1*.
Screening Cc1cc(N2CCOCC2)c2c(N)c(C)cc(C)c2n1 returned E-sel TNF inh -42, MRP resist rev -8, VCAM1 TNFa inh 100* and MRP-1 activ 0.
For N#CCSc1nc2ccc(N3CCCCC3)cc2c(=O)n1Cc1ccccc1 the results were E-sel TNF inh -10, MRP resist rev -1, cytoskel mod 28, VCAM1 TNFa inh 9 and MRP-1 activ 4.8*.
For COc1ccc(Nc2cc(C(=O)NCCCN3CCOCC3)c3ccccc3n2)cc1OC the results were E-sel TNF inh 14, MRP resist rev 13, cytoskel mod 35*, VCAM1 TNFa inh 17 and MRP-1 activ 0.
`COc1cc([N+](=O)[O-])ccc1NC(=O)CC(C)C` gave MRP-1 activ 0.
`N#Cc1c(N)n(CCOC(=O)c2cccc([N+](=O)[O-])c2)c2nc3ccccc3nc12` gave E-sel TNF inh 27, cytoskel mod 7, VCAM1 TNFa inh 0 and MRP-1 activ -2.
CCOC(=O)N1CCc2c(sc3c2c(=O)n(Cc2ccccc2)c(=O)n3Cc2cccc(C)c2)C1 was read as E-sel TNF inh 88* and MRP-1 activ 2.
C=CCc1c(C)nc(-c2ccccc2)nc1N/N=C(\C)c1ccc(N)cc1 was read as E-sel TNF inh -3 and MRP-1 activ 5.7*.
For CCn1nnnc1-c1ccc(OC)c(S(=O)(=O)NCc2ccccc2)c1 the results were E-sel TNF inh 88*, MRP resist rev 13, cytoskel mod 26, VCAM1 TNFa inh 4 and MRP-1 activ 0.
CC1CC(Nc2ccccc2)=CC(=O)O1 (stereo not given) was read as E-sel TNF inh 44*, cytoskel mod 10, VCAM1 TNFa inh 16 and MRP-1 activ 1.
Screening CC(C)(C)c1nc[nH]c(=O)c1Br returned MRP-1 activ 1.
For CN(/N=C/C=C/c1ccccc1)C1=NS(=O)(=O)c2ccccc21 the results were MRP-1 activ 1.
For CC(=O)Nc1ccc(C(=O)c2ccccc2)cc1 the results were E-sel TNF inh -61, MRP resist rev 1 and MRP-1 activ 2.
Screening C=CCn1c(SCc2c(C)noc2C)nc2ccccc2c1=O returned E-sel TNF inh 3, MRP resist rev -22, cytoskel mod 13, VCAM1 TNFa inh 60* and MRP-1 activ -1.
CCN(CC)S(=O)(=O)c1ccc(-c2nnc(SCC(=O)Nc3ccc4c(c3)OCO4)o2)cc1 was read as MRP resist rev -17, cytoskel mod 14, VCAM1 TNFa inh -57 and MRP-1 activ 0.
Screening Cc1noc(C)c1S(=O)(=O)Nc1ccc(C(=O)NCc2ccccc2)cc1 returned E-sel TNF inh 6, cytoskel mod -50, VCAM1 TNFa inh -10 and MRP-1 activ -3.
`O=C(CSc1nnc(-c2ccccc2)n1-c1ccc(Cl)cc1)N/N=C/c1ccco1` gave E-sel TNF inh 19 and MRP-1 activ 5.2*.
For N=C(N)SCc1cn2ccccc2n1 the results were MRP-1 activ 4.9*.
For COc1cccc(C(=O)N(c2ccc(C)cc2)C2C=CS(=O)(=O)C2)c1 (stereo not given) the results were E-sel TNF inh -10.
`COc1ccccc1-n1c(SCC(=O)Nc2cc(C)on2)nc2c(c1=O)SCC2` gave E-sel TNF inh -5.
`Cc1ccc(/C=N/Nc2ncc(Cl)cc2Cl)s1` gave E-sel TNF inh -7, MRP resist rev -5, cytoskel mod -16, VCAM1 TNFa inh -18 and MRP-1 activ -5.
O=C(CSc1cccc2cccc(Cl)c12)NC1=NCCS1 was read as E-sel TNF inh -9.
CCOC(=O)CSc1nc(=O)n2cc(C)ccc2n1 was read as E-sel TNF inh 5.
`Cc1cc([N+](=O)[O-])cnc1Sc1nccn1C` gave MRP-1 activ -2.
`O=C(CSC1=NCCN1)Nc1ccccc1[N+](=O)[O-]` gave E-sel TNF inh -26.
For C[C@]12C=CC(=O)C=C1CC[C@H]1[C@@H]3C[C@@H](O)[C@](O)(C(=O)CO)[C@@]3(C)C[C@H](O)[C@@]12F the results were MRP-1 activ 5.2*.
For CCn1c(SCc2nc(CC(=O)Nc3ccccc3OC)no2)nnc1-c1cccs1 the results were E-sel TNF inh 100*, MRP resist rev 11, cytoskel mod -6, VCAM1 TNFa inh -9 and MRP-1 activ -3.
CCOC(=O)c1c(CN(C)C)n(-c2ccc(C)cc2)c2cc(Br)c(O)cc12 was read as MRP-1 activ -4.
For CCNCC(O)COCC(O)CNCC (stereo not given) the results were E-sel TNF inh -12, cytoskel mod 10, VCAM1 TNFa inh 62* and MRP-1 activ -1.
`CC(NC(=O)C1CCCC1)c1ccc2c(c1)OCCO2` (stereo not given) gave E-sel TNF inh -21, MRP resist rev 10, cytoskel mod 0, VCAM1 TNFa inh 7 and MRP-1 activ -2.
Screening Cc1cc(NC(=O)CSc2n[nH]c(N)n2)no1 returned E-sel TNF inh 67*.
COc1ccc(C2=CSC(/N=C/c3ccc(F)cc3)=NN2)cc1 was read as E-sel TNF inh 4, MRP resist rev -1, cytoskel mod -26, VCAM1 TNFa inh 11 and MRP-1 activ -2.
